Test results published in the supplement of paper PMC7801607.

Key:
[1] = test system: CHO; assay: % viability of CHO cells (MTT); higher = less toxic; conditions: 48 h
In short: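 Percent viability of CHO cells, relative to untreated cells, was read colorimetrically by tetrazolium (MTT) assay. Cells were seeded at 10^6 cells/well and treated for 48 h with compound at 2 or 20 µM in fresh medium.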

[2] = test system: HepG2-A16-CD81; assay: % inhibition of HepG2 viability (CellTiter-Glo); higher = more toxic; conditions: 5 µM
[3] = test system: Plasmodium falciparum NF54 stage IV/V gametocytes; assay: % inhibition of gametocyte viability (PrestoBlue); higher = more inhibition; conditions: 48 h
In short: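 Stage IV/V NF54 gametocytes were exposed to compound at 1 or 5 µM for 48 h at 37 °C under stationary, hypoxic conditions, then read by PrestoBlue fluorescence at 612 nm. The percent inhibition of gametocyte viability was normalised to vehicle and kill controls from one run.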

[4] = test system: Plasmodium falciparum NF54 asexual blood stage; assay: % inhibition of asexual blood stage proliferation (pLDH); higher = more inhibition; conditions: 72 h
In short: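 Ring-stage cultures of Plasmodium falciparum NF54 at 1% haematocrit and 2% parasitaemia were treated with compound at 2 or 20 µM in 96-well plates and kept for 72 h at 37 °C under 4% CO2, 3% O2 and 93% N2. Parasite survival was measured by the parasite lactate dehydrogenase assay, read colorimetrically at 620 nm. Percent inhibition of asexual proliferation was calculated relative to control wells, and the screen was carried out on two separate occasions.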

[5] = test system: Plasmodium falciparum NF54 stage IV/V gametocytes; assay: % inhibition of gametocyte viability (ATP bioluminescence); higher = more inhibition; conditions: 24 h
In short: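 Stage IV/V NF54 gametocytes were enriched on density gradients and seeded at 30,000 per well in 96-well plates with compound at 1 or 5 µM. Plates were incubated for 24 h at 37 °C. ATP was measured with the Promega BacTiter Glo bioluminescence system. Percent inhibition of gametocyte viability was normalised to DMSO and kill controls from a single run.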

[6] = test system: Plasmodium falciparum NF54 stage IV/V gametocytes; assay: % inhibition of gametocyte viability (luciferase reporter); higher = more inhibition; conditions: 48 h
In short: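 Percent inhibition was normalised to controls from a single run. Stage IV/V gametocytes of the NF54-Pfs16-GFP-Luc line, at 2% gametocytaemia and 2% haematocrit, were exposed to compound at 1 or 5 µM for 48 h at 37 °C under stationary, hypoxic conditions. Luminescence was then read from 30 µL lysate mixed with 30 µL Promega luciferin substrate on a GloMax-Multi+ reader with 10 s integration.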

[7] = test system: Plasmodium berghei ANKA liver stage in HepG2-A16-CD81; assay: % inhibition of liver stage parasite viability (luciferase); higher = more inhibition; conditions: 5 µM; 48 h
Method: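 Single-concentration screen of the MMV Pandemic Response Box. P. falciparum NF54 asexual blood stages: pLDH assay, 72 h at 37 °C, 2 and 20 µM, n=2. Stage IV/V gametocytes (NF54): luciferase reporter (NF54-Pfs16-GFP-Luc, 48 h), ATP bioluminescence (24 h) and PrestoBlue (48 h) at 1 and 5 µM, n=1. P. berghei liver stage (luciferase in HepG2-A16-CD81, 48 h post infection) at 5 µM, n=4. All normalised to DMSO and kill controls as % inhibition.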
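Wherever % inhibition of HepG2 viability (CellTiter-Glo) is given: HepG2-A16-CD81 hepatoma cells plated as in the liver-stage assay but without sporozoites, with DMSO wells as negative and 25 µM puromycin as positive control.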

Compound	% viability of CHO cells ([1]; 2 µM) [%]	% viability of CHO cells ([1]; 20 µM) [%]	% inhibition of HepG2 viability [2] [%]	% inhibition of gametocyte viability ([3]; 1 µM) [%]	% inhibition of gametocyte viability ([3]; 5 µM) [%]	% inhibition of asexual blood stage proliferation ([4]; 2 µM) [%]	% inhibition of asexual blood stage proliferation ([4]; 20 µM) [%]	% inhibition of gametocyte viability ([5]; 1 µM) [%]	% inhibition of gametocyte viability ([5]; 5 µM) [%]	% inhibition of gametocyte viability ([6]; 1 µM) [%]	% inhibition of gametocyte viability ([6]; 5 µM) [%]	% inhibition of liver stage parasite viability [7] [%]
Cc1ccc(N2CCC(CCOc3ccc(S(C)(=O)=O)cc3)CC2)nn1	89.6	123	1.45	0.785	< 0	9.69	64.6	1.5	< 0	0.296	< 0	17.8
N=C(N)NCCCCC(=O)Nc1cc(C(F)(F)F)cc(NC(=O)c2cc(C(=O)Nc3cc(C(F)(F)F)cc(NC(=O)CCCCNC(=N)N)c3O[C@@H]3CCNC3)ncn2)c1O[C@@H]1CCNC1	120	43	15	< 0	< 0	76.8	114	9.98	39.3	19.3	78.2	35.9
COC(=O)Nc1nc2c(C)cccc2[nH]1	101	86.1	-1.33	< 0	< 0	-2.03	-14	< 0	< 0	< 0	< 0	3.06
O=C1NC(=O)C(Br)=C1Br	118	103	5.44	13.6	< 0	42.2	102	0.158	< 0	< 0	11.4	35.8
O=C(Nc1nnc(-c2ccc(Cl)cc2)o1)c1ccc(F)cc1	94.3	106	-1.68	< 0	0.779	23.1	-13.5	< 0	< 0	< 0	1.27	63.4
CC(C)=CCC/C(C)=C/CNCCNC1C2CC3CC(C2)CC1C3 (stereo not given)	93.3	65.4	17.1	51.3	89.7	11.7	93	78	90.8	< 0	42.1	21.8
Nc1cc(N)c2nc(-c3ccccc3)c(Nc3ccc(F)cc3)nc2c1	97.5	88.4	12.8	< 0	< 0	91	92.4	< 0	19.7	< 0	< 0	43.9
Cc1cc(-c2ccccc2)c(C(=O)C(=O)Nc2ccc(N3CCN(c4ncc(F)cn4)CC3)cc2)n1C	90.7	72.7	10.6	< 0	< 0	2.18	63.9	5.9	5.39	< 0	< 0	58.8
Cc1c[nH]c(=O)nc1NCc1ccccc1	36.1	22.7	-0.05	6.6	11.5	22.3	60.5	< 0	< 0	< 0	4.07	18.3
C[C@@H](NC(=O)c1cccc(-c2c[nH]c(-c3cc4ccccc4cn3)n2)c1)c1ccc(F)cc1	91.9	101	-1.52	9.05	8.49	21.8	72.3	28.5	83.2	0.447	1.09	29.1
N[C@H](CCC(=O)N[C@@H](Cc1c[nH]c2ccccc12)C(=O)O)C(=O)O	116	57.6	-8.85	< 0	3.44	28.8	43.7	4.77	< 0	6.42	< 0	21.3
Oc1ccc2[nH]c(-c3ccccc3)nc2c1	107	93	12.1	10.1	13.2	29.1	62.2	< 0	< 0	< 0	< 0	-35.4
C(=C\c1nc2ccccc2[nH]1)/c1ccc2c(c1)OCO2	110	50.4	6.95	57.1	71.2	15.3	29.1	< 0	< 0	5.91	73.3	-23.6
O=C(Nc1nnc(-c2ccc(Cl)cc2)o1)c1nc2ccccc2s1	111	92.6	0.777	6.81	13.9	73.6	91.4	1.06	< 0	1.1	< 0	11
Cc1onc(-c2ccccc2)c1-c1ccc(S(N)(=O)=O)cc1	120	106	-1.58	12.1	41.6	48.8	77.5	1.41	< 0	0.106	< 0	4.19
COc1cc(NC(=O)CN2C(=O)NC(c3ccccc3)(c3ccccc3)C2=O)cc(OC)c1	91.4	102	-3.2	< 0	28.9	-4.55	7.51	< 0	< 0	< 0	8.59	9.85
CCCCCCC1c2ccc(O)cc2Oc2cc(O)ccc21	80.1	49.3	11.4	5.99	< 0	-7.32	12.9	4.64	15.4	< 0	< 0	42.4
Nc1ccc(-c2nc3cc(C(F)(F)F)ccc3n2C23CC4CC(CC(C4)C2)C3)cc1	97.3	130	-7.13	22.2	19.2	10.3	67.9	< 0	< 0	< 0	< 0	20.5
Oc1c(C(Nc2nc3ccccc3s2)c2ccc(OC(F)F)cc2)ccc2cccnc12 (stereo not given)	79.6	74.4	45.6	26.7	60.6	70.5	65.8	22.2	24.6	12.2	54.3	52.7
CC(C)Nc1ncnc2c1cnn2-c1ccc(Cl)cc1	89.8	122	13.3	17.9	15.6	18.3	69.3	< 0	< 0	< 0	62.4	43.2
O=C(c1ccc(F)cc1)N1CCN2C(=O)c3ccccc3C12c1ccccc1 (stereo not given)	116	109	-0.867	13.1	10.8	37.1	83.7	< 0	< 0	< 0	< 0	26
NC1C2CC3CC(C2)CC1C3 (stereo not given)	78.9	70.3	-1.51	21.5	18.1	76.1	43.4	6.86	5.87	9.54	9.98	9.47
Nc1nc(=O)c(Br)c(-c2cccc(Cl)c2)[nH]1	102	109	6.4	9.16	21	18.2	68.9	4.05	< 0	< 0	5.01	-7.9
CC(C)CCN1C(=O)C(C2=NS(=O)(=O)c3cc(NS(C)(=O)=O)ccc3N2)=C(O)[C@@H]2[C@H]3CC[C@H](C3)[C@@H]21	99.3	109	6.58	9.05	13.6	37.2	56.6	< 0	< 0	1.44	8.86	47.3
O=C(O)c1cc(-c2ccc(Br)cc2)nc2ccc(Cl)cc12	96.8	111	3.15	14.7	5.76	7.74	-6.63	< 0	< 0	< 0	< 0	-34.6
